Compound activity deposited in PubChem BioAssay by National Center for Advancing Translational Sciences (NCATS).
HT1080NT lethal – kills 2HG-producing HT-1080-NT fibrosarcoma cells. HT-1080-NT fibrosarcoma viability, CellTiter-Glo ATP luminescence, 48 h. Potency, µM (series often up to 46.1 µM), without a hit: at the highest dose activity, negative = less viability, actives largely listed as cytotoxic. 1.6% of 360,000 active;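 note: NT is the 2HG producing partner of a matched IDH1 knockdown line; potency is the fitted concentration of half-maximal effect; 0% = DMSO-treated cells and -100% = media-only wells without cells; nearly all actives have a fitted effect of over 55% in size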
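Fibrosarcoma NT cells, 750 per well in 5% FBS RPMI, were exposed to compound for 48 hours. Viability: CellTiter-Glo luminescence.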
DT40 TDP1 no CPT – qHTS for Inhibitors of human tyrosyl-DNA phosphodiesterase 1 (TDP1): qHTS in cells in absence of CPT. DT40 Tdp1-/- hTDP1 cells, no CPT, ATP luminescence, 48 h. Potency, µM (doses to about 46.2 µM), for inactives: at the highest dose activity change, negative = growth inhibition, hits mostly inhibitors. 15% of 420,000 active; note: potency is the fitted concentration of half-maximal effect; nearly all actives have a fitted effect of over 55% in size
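Growth of hTDP1-complemented DT40 Tdp1-knockout cells is measured by ATP luminescence after at least 48 hr compound exposure at 37 °C, with DMSO substituting for the 20 nM CPT used in the parallel screen.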
IL1B secr inh – inflammasome signaling inhibition, IL-1 beta readout. activity change, % at 57.5 µM. 4.7% of 360,000 active. THP-1 LPS/ATP IL-1B secretion, AlphaLISA, 16 h; active compounds read low; in the data active = activity change below about -50%; inconclusive = mostly about -30% to -49%
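THP-1 cells pretreated 1 hr with compounds (up to 57.5 uM final), then stimulated with LPS (250 ng/mL final) plus ATP (1.25 mM final); secreted IL-1B measured by AlphaLISA after 16 hr, decreased signal indicating inhibition.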
DT40 TDP1 CPT – DT40-hTDP1 cell growth loss with CPT. chicken DT40 Tdp1-/-;hTDP1 cells + 20 nM CPT, ATP luminescence, 48 h. Potency, µM (series often up to 46.2 µM), inactives show top-dose activity change, negative = growth inhibition, most hits filed as inhibitors. 12% of 420,000 active; note: potency is the fitted concentration of half-maximal effect; nearly all actives have a fitted effect of over 55% in size
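Chicken DT40 Tdp1-/- cells stably complemented with human TDP1 were seeded at 400 cells/well in medium containing 20 nM camptothecin, exposed to pin-transferred compounds, and grown at 37 °C for at least 48 hr. Viability was read as ATP luminescence.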
12-LOX inh – inhibitors of human 12S-lipoxygenase ALOX12 | P18054 | purified 12hLO, xylenol orange hydroperoxide absorbance | Potency, µM (doses to about 108 µM), for inactives: at the top dose activity change, negative = inhibition, actives largely listed as inhibitors | 1.1% of 580,000 active | AID 1671190; note: potency is the fitted concentration of half-maximal effect
Target sequence (P18054 whole entry, looked up): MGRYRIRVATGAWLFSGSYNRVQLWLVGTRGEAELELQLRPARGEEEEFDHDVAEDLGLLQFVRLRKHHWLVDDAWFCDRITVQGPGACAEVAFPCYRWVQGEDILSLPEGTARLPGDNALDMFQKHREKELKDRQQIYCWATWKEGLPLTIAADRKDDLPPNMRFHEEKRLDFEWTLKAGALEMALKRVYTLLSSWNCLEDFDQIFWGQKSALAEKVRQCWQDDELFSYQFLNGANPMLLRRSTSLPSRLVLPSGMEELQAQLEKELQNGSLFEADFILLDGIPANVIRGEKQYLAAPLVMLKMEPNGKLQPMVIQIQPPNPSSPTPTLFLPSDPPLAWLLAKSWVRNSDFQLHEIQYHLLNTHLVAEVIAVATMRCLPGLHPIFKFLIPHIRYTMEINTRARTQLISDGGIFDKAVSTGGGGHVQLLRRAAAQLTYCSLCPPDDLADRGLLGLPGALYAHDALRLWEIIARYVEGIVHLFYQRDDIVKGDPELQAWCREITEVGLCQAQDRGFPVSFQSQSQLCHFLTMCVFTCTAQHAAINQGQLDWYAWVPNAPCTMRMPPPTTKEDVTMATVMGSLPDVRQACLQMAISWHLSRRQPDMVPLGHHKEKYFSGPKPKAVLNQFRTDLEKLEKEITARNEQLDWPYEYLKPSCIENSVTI
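Purified human 12hLO (150 nM final) in 25 mM Hepes, 0.01% Triton X-100, pH 7.0 was preincubated 15 min at room temperature with compound. Then 40 uM arachidonic acid was added, 30 min. Hydroperoxide was read by Fe-XO absorbance ratio 573/405 nm.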
HT1080 IDH1KD tx – kills HT-1080 cells with IDH1 knockdown; AID 686971; 2% of 360,000 active; HT-1080 IDH1 knockdown viability, ATP luminescence, 48 h; Potency, µM (highest dose often 46.1 µM), inactives show top-dose activity, negative = toxicity, most hits filed as cytotoxic;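 note: potency is the fitted concentration of half-maximal effect; 0% = DMSO wells and -100% = cell-free medium wells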
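Luminescent ATP read-out (CellTiter-Glo, 10 min at room temperature) after 48 h compound exposure at 37 °C gave viability of IDH1-knockdown HT-1080 cells. Activity was normalised to DMSO and cell-free wells, then fitted as concentration-response curves.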
* marks the source's active call; other numbers are inactive results; ? = inconclusive; · = no result shown; [ ] = another dose, or the depositor's remark. Many of the other results were omitted from the sample, so hits are more common in it than they were. Unless noted, calls come from the whole dose curve; as a rule, active = well fitted curve in the direction sought with a large enough effect; inconclusive = small, poorly fitted or top-dose-only effect, or another doubt; inactive = no such curve, though single readings can be large; an effect the other way counts as inactive or inconclusive. Unless noted, % is set by controls: 0 for no effect and ±100 for the full control effect.

SMILES	HT1080NT lethal	DT40 TDP1 no CPT	IL1B secr inh	DT40 TDP1 CPT	12-LOX inh	HT1080 IDH1KD tx
COc1ncnc2c1ncn2CCCNc1ccc(C)c(C)c1	0%	13µM*	-10	?	0%	1%
CN(C)c1ccc2cc(S(=O)(=O)O)cc(O)c2c1	15%	-9%	-22	?	?	2%
Oc1ccc(C[C@@H]2CNCCN2CCc2cc(C(F)(F)F)cc(C(F)(F)F)c2)cc1	?	?	-67*	23µM*	-21%	-22%
Cc1cc([N+](=O)[O-])nn1CC(=O)N/N=C/c1ccc(O)cc1O	?	6.5µM*	249	8.2µM*	-19%	?
CCCC1=Nc2cc(C(=O)NC(C)c3ccccc3)ccc2Sc2ccc(C)cc21 (stereo not drawn)	·	?	·	?	-12%	·
Cc1c(C(=O)NCc2cccnc2)oc2ccc(S(=O)(=O)N3CC(C)CC(C)C3)cc12 (stereo not drawn)	-20%	-29%	36	?	1%	-11%
CC(CNC(=O)CCc1nnc2n(CCc3ccccc3)c(=O)c3ccccc3n12)c1ccccc1 (stereo not drawn)	·	·	·	·	34%	·
CCN(CC)S(=O)(=O)c1ccc(N2CCCCC2)c(NC(=O)/C(C#N)=C/c2ccc(OC)cc2)c1	-5%	16µM*	-9	?	-13%	6%
CN(C)c1ccc(/C=C/c2sc3ccccc3[n+]2Cc2ccccc2)cc1	·	0.1µM*	·	0.11µM*	·	·
COc1ccc(-c2nc3cc(C)ccc3cc2CN2CCC(NC(C)=O)C2)cc1 (stereo not drawn)	·	·	·	·	3%	·
COc1ccc(-c2cnnc(N/N=C/c3ccc(C)o3)n2)cc1	6%	18µM*	-19	?	-9%	-1%
COc1ccc(NC(=O)N2CCN(c3ccc([N+](=O)[O-])cc3)CC2)cc1OC	-15%	18µM*	?	?	-17%	-1%
COc1cc(S(=O)(=O)N(Cc2cccnc2)Cc2cccc(OC)c2OC)ccc1-n1cnnn1	-2%	?	-12	16µM*	-1%	-3%
CCCN1Cc2cccc(C(=O)Nc3ccc(CN4CCCC4)cc3)c2C1=O	-8%	23µM*	-56*	-3%	-15%	-25%
CC(C)CNC(=O)c1cccc(NC(=O)COc2ccc([N+](=O)[O-])cc2)c1	-17%	23µM*	-8	13µM*	-5%	-27%
CSc1ccc(C(=O)C2CCCN(C(=O)c3ccsc3)C2)cc1 (stereo not drawn)	4%	?	0	?	-26%	11%
COc1ccccc1N(CC(=O)Nc1ccc(C)c(Cl)c1)S(=O)(=O)c1ccc(C)cc1	·	18µM*	·	21µM*	-15%	·
CN1C(=O)C(CC(=O)NC2CCC(O)CC2)(Cc2ccccc2)c2ccccc21 (stereo not drawn)	·	·	·	·	48%	·
Cc1ccc(S(=O)(=O)N(C)C)cc1NC(=O)COC(=O)c1c(-c2ccccc2)noc1C	4%	?	-8	-23%	-1%	4%
N#CC(=Nc1ccccc1)c1ccccc1	8%	-11%	-25	-1%	-34%	5%
CCN(CC)C(CNC(=O)Nc1ccc(C(=O)N2CCCCCC2)cc1)c1ccsc1 (stereo not drawn)	·	·	·	·	-24%	·
Nc1ccc(C(=O)n2c3ccccc3c3ccccc32)cc1	?	2.3µM*	17	1.8µM*	-21%	0.92µM*
COc1cc(CN2CCCCC23Cc2ccccc2CNC3=O)cc(OC)c1 (stereo not drawn)	·	·	·	·	-2%[6.33 µM]	·
c1ccc(Nc2ccccn2)cc1	17%	26µM*	-16	?	2%	16%
Fc1ccccc1-c1ccc(-c2nc3ccc(Cl)cn3c2Nc2ccc(Cl)cc2)o1	?	3.5µM*	·	4.5µM*	·	?
SMILES	HT1080NT lethal	DT40 TDP1 no CPT	IL1B secr inh	DT40 TDP1 CPT	12-LOX inh	HT1080 IDH1KD tx
O=C(NC(=S)NCCC1=CCCCC1)c1cccs1	·	·	·	·	11µM*	·
CCOC(=O)c1sc(-c2ccccc2)cc1N	11%	-20%	-2	5%	-8%	18%
O=C(Nc1ccc2nc(SCC(=O)N3CCCc4ccccc43)sc2c1)c1cccc(Cl)c1	·	6.5µM*	·	13µM*	-5%	·
COC(=O)c1ccc(Oc2nc(N(C)C)nc(N3CCCCC3)n2)cc1	·	·	·	·	-28%	·
CCOc1ccc(CCNC(=O)c2ccc(OCc3c(C)noc3C)cc2)cc1OCC	?	21µM*	2	26µM*	-1%	-9%
O=C(NCCn1c(=O)c(=O)[nH]c2ccccc21)C1CC(=O)N(c2n[nH]c3ccccc23)C1 (stereo not drawn)	·	·	·	·	-10%	·
C=CCSc1nc(N)c(C(=O)Nc2ccccc2OC)cc1C(=O)Nc1ccccc1	-3%	8.2µM*	41	8.2µM*	0%	-12%
O=C(Cc1ccc(Cl)c(Cl)c1)NNC(=S)NCC1CCCO1 (stereo not drawn)	17%	-2%	-7	-3%	0%	-4%
CCCn1c(SCC(=O)Nc2c(C)cccc2CC)nnc1C(C)C	9%	-4%	6	-9%	0%	15%
Nc1ncnc2c1[nH]c(=S)n2C1OC(CO)C(O)C1O (stereo not drawn)	·	2%	·	2%	·	·
COc1cc(/C=C2/C(=O)ON=C2C)cc(Cl)c1O	23%	?	3	18µM*	?	-14%
CCC/C(=C1/c2ccccc2C(=O)N1c1ccccc1)c1c(C)noc1C	·	·	·	·	1%	·
Cc1ccc(/C=C/C(=O)c2c(C)nc3ccccn23)cc1	?	16µM*	-95*	16µM*	6%	-21%
NC(=O)C1CN(CC(=O)Nc2cc(Cl)ccc2Cl)c2ccccc2O1 (stereo not drawn)	·	·	·	·	5%	·
Cc1cc(NC(=O)/C=C/c2cccc(Cl)c2)n(-c2nc3ccccc3[nH]2)n1	-4%	12µM*	27	-92%	-1%	-9%
O=C(CCC1CCCC1)N1CCc2c([nH]c3ccccc23)C1c1ccc(Cl)cc1 (stereo not drawn)	·	?	·	?	0%	·
COCc1nc(CCNC(=O)NC2CCCCC2)no1	·	·	·	·	19%	·
CCOC(=O)c1ccc(NC(=O)CSc2nccn2Cc2ccccc2OC)cc1	·	·	·	·	10%	·
CCN(CC)C(=O)C1CCCN(c2ncnc3onc(C)c23)C1 (stereo not drawn)	·	?	·	?	-11%	·
Cc1ccc(/C=N/NC(=O)c2cccs2)cc1	·	·	·	·	0%	·
Cc1ccc(-c2ccc(=O)n(Cc3noc(C(=O)NC(C)Cc4ccco4)n3)n2)cc1 (stereo not drawn)	·	·	·	·	4%	·
Cc1ccc(Nc2nc(N)nc(COc3ccccc3C(N)=O)n2)cc1	·	·	·	·	-3%	·
